Counter-ions that a name gives are not always drawn. Whole data set: some 1,900 compounds, median “relative cell viability (CellTiter-Glo), compound plus cabozantinib, relative to the cabozantinib arm (arm median 1.05; reference not stated)” near 1.1, cut for the lowest 2% near 0.15. Many of the other results were omitted from the sample, so the lowest values are more common in it than they were.

The assay has as its system Hep3B. Description: relative cell viability (CellTiter-Glo), compound plus cabozantinib, relative to the cabozantinib arm (arm median 1.05; reference not stated) (fraction); higher = more viable cells (less growth inhibition). Particulars: cabozantinib 2 µM; 4 days.
For `COC(=O)N[C@H](C(=O)N1CC2(CC2)C[C@H]1c1nc(-c2ccc3c(c2)C(F)(F)c2cc(-c4ccc5[nH]c([C@@H]6[C@H]7CC[C@H](C7)N6C(=O)[C@@H](NC(=O)OC)C(C)C)nc5c4)ccc2-3)c[nH]1)C(C)C` [Ledipasvir (GS5885)], the relative cell viability amounted to 1.
Then `FC(F)(F)c1ccc(CNc2ccc(Cc3c[nH]c4ncc(Cl)cc34)cn2)cn1` [Pexidartinib (PLX3397)], with 1.07.
For `C[C@H]1COC2=C1C(=O)C(=O)c1c2ccc2c1CCCC2(C)C` [Cryptotanshinone], the relative cell viability was 0.918.
With `C=CC(=O)Nc1cccc(Nc2nc(Nc3ccc(N4CCN(C(C)=O)CC4)cc3OC)ncc2C(F)(F)F)c1`, the relative cell viability came out at 0.831.
`COc1nc(C)cnc1NS(=O)(=O)c1cccnc1-c1ccc(-c2nnco2)cc1` [Zibotentan (ZD4054)]: the relative cell viability came out at 1.22.
`C/C(=N\NC(=S)N1CCC1)c1ccccn1`: the relative cell viability was determined as 0.0579.
To `CC(=O)Nc1ccccc1` [Acetanilide] belongs 1.07.
To `CC(C)(C)C(=O)Nc1ccc2c(c1)C(=O)C(=O)c1ccccc1-2` belongs 0.0959; to `CC1=CC(=O)c2ccccc2C1=O` [Menadione], 1.05; to `C[C@H]1O[C@@H](O[C@H]2[C@@H](O)C[C@H](O[C@H]3[C@@H](O)C[C@H](O[C@H]4CC[C@@]5(C)[C@H](CC[C@@H]6[C@@H]5C[C@@H](O)[C@]5(C)[C@@H](C7=CC(=O)OC7)CC[C@]65O)C4)O[C@@H]3C)O[C@@H]2C)C[C@H](O)[C@@H]1O` [Digoxin], 0.0999.
As to `CO[C@H]1C[C@@H]2CC[C@@H](C)[C@@](O)(O2)C(=O)C(=O)N2CCCC[C@H]2C(=O)O[C@H]([C@H](C)C[C@@H]2CC[C@@H](OP(C)(C)=O)[C@H](OC)C2)CC(=O)[C@H](C)/C=C(\C)[C@@H](O)[C@@H](OC)C(=O)[C@H](C)C[C@H](C)/C=C/C=C/C=C/1C` [Ridaforolimus (Deforolimus, MK-8669)], the relative cell viability is 1.3.
On to `CN/C(=N\CCSCc1nc[nH]c1C)NC#N` [Cimetidine], for which the relative cell viability turned out to be 0.986.
Then `COc1cccc2c1C(=O)c1c(O)c3c(c(O)c1C2=O)C[C@@](O)(C(=O)CO)C[C@@H]3O[C@H]1C[C@H](N)[C@@H](O)[C@H](C)O1` [Epirubicin HCl], with 0.045; and `COc1cccc2c1C(=O)c1c(O)c3c(c(O)c1C2=O)C[C@@](O)(C(C)=O)C[C@@H]3O[C@H]1C[C@H](N)[C@H](O)[C@H](C)O1` [Daunorubicin HCl], with 0.0514; and `COc1cccc2c1C(=O)c1c(O)c3c(c(O)c1C2=O)C[C@@](O)(C(=O)CO)C[C@@H]3O[C@H]1C[C@H](N)[C@H](O)[C@H](C)O1` [Doxorubicin (Adriamycin)], with 0.111.
To `COc1cccc2c1C(=O)c1c(O)c3c(c(O)c1C2=O)C[C@@](O)(C(=O)CO)C[C@@H]3O[C@H]1C[C@H](N)[C@H](O[C@@H]2CCCCO2)[C@H](C)O1` [Pirarubicin] belongs 0.178; to `Cc1onc(-c2ccccc2Cl)c1C(=O)N[C@@H]1C(=O)N2[C@@H]1SC(C)(C)[C@@H]2C(=O)O` [Cloxacillin Sodium], 1.1.
Then `C=C1CC[C@H](O)C/C1=C/C=C1\CCC[C@]2(C)[C@@H]([C@H](C)CCCC(C)(C)O)CC[C@@H]12` [Calcifediol], with 0.993; and `CC[C@H](C)C[C@H](C)CCCCCCCCC(=O)N[C@H]1C[C@@H](O)[C@@H](NCCN)NC(=O)[C@@H]2[C@@H](O)CCN2C(=O)[C@H]([C@H](O)CCN)NC(=O)[C@H]([C@H](O)[C@@H](O)c2ccc(O)cc2)NC(=O)[C@@H]2C[C@@H](O)CN2C(=O)[C@H]([C@@H](C)O)NC1=O` [Caspofungin Acetate], with 1.1; and `Nc1ncnc2n[nH]c(Nc3ccc(F)cc3)c12`, with 1.05.
Turning to `Cc1ccc(C(=O)Nc2ccc(CN3CCN(C)CC3)c(C(F)(F)F)c2)cc1C#Cc1cnc2[nH]ncc2c1`, the relative cell viability is 0.279.
Then `Cc1ccc(C(=O)Nc2ccc(CN3CCN(C)CC3)c(C(F)(F)F)c2)cc1C#Cc1cnc2cccnn12`, with 0.127.
For the molecule `Cc1ccc(NC(=O)c2ccc(CN3CC[C@H](N(C)C)C3)c(C(F)(F)F)c2)cc1Nc1nccc(-c2cncnc2)n1` [Bafetinib (INNO-406)], the relative cell viability came out at 1.05.
Turning to `CC(C)(F)C[C@H](N[C@@H](c1ccc(-c2ccc(S(C)(=O)=O)cc2)cc1)C(F)(F)F)C(=O)NC1(C#N)CC1` [Odanacatib (MK-0822)], the relative cell viability is 1.15.
To `Cn1cc(CNCC2CCN(c3ncc(C(=O)NO)cn3)CC2)c2ccccc21` belongs 0.121; to `CN1CCc2c(c3ccccc3n2Cc2ccc(C(=O)NO)cc2)C1` [Tubastatin A HCl], 1.01; to `CN1CCc2c(c3ccccc3n2Cc2ccc(C(=O)NO)cc2)C1` [Tubastatin A], 1.16.
Regarding `COc1cc(C(=O)NS(=O)(=O)c2ccccc2C)ccc1Cc1cn(C)c2ccc(NC(=O)OC3CCCC3)cc12` [Zafirlukast], the relative cell viability was found to be 0.9.
To `C[C@H](NCc1ccc(OCc2cccc(F)c2)cc1)C(N)=O` [Safinamide Mesylate] belongs 1.22; to `OC[C@H]1O[C@@H](OCCc2ccc(O)cc2)[C@H](O)[C@@H](O)[C@@H]1O` [Salidroside], 0.974.
On to `C[C@H]1O[C@H](O[C@H]2[C@H](O)[C@@H](O)[C@@H](O[C@H]3[C@H](O)[C@@H](O)C(O)O[C@@H]3CO)O[C@@H]2CO)[C@H](O)[C@@H](O)[C@@H]1N[C@H]1C=C(CO)[C@@H](O)[C@H](O)[C@H]1O` (some centres not stated) [Acarbose], for which the relative cell viability worked out at 1.21.
To `O=C1c2cccc(O)c2C(=O)c2c(O)cc(CO)cc21` [Aloe-emodin] belongs 1.04.
Then `O=C1c2c(O)ccc(O)c2C(=O)c2c(NCCNCCO)ccc(NCCNCCO)c21` [Mitoxantrone], with 0.0306.
Consider `O=C1c2c(O)ccc(O)c2C(=O)c2c(NCCNCCO)ccc(NCCNCCO)c21` [Mitoxantrone HCl], for which the relative cell viability was 0.0809.
Then `COc1cc([C@@H]2c3cc4c(cc3[C@@H](O[C@@H]3O[C@@H]5CO[C@@H](C)O[C@H]5[C@H](O)[C@H]3O)[C@H]3COC(=O)[C@H]23)OCO4)cc(OC)c1O` [Etoposide], with 0.923; and `COc1cc([C@@H]2c3cc4c(cc3[C@@H](O[C@@H]3O[C@@H]5CO[C@@H](c6cccs6)O[C@H]5[C@H](O)[C@H]3O)[C@H]3COC(=O)[C@H]23)OCO4)cc(OC)c1O` [Teniposide], with 0.104.
To `O=C(O)CC1CC(c2ccccc2)=NO1` (configuration not stated) belongs 1.1; to `CC(C(O)c1ccc(O)cc1)N1CCC(Cc2ccccc2)CC1` (configuration not stated) [Ifenprodil Tartrate], 1.13; to `CS(=O)(=O)CCNCc1ccc(-c2ccc3ncnc(Nc4ccc(OCc5cccc(F)c5)c(Cl)c4)c3c2)o1`, 1.03.
To `CS(=O)(=O)CCNCc1ccc(-c2ccc3ncnc(Nc4ccc(OCc5cccc(F)c5)c(Cl)c4)c3c2)o1` [Lapatinib] belongs 0.971; to `CN(C)Cc1cccc(N/C(=C2\C(=O)Nc3cc(C(N)=O)ccc32)c2ccccc2)c1`, 0.924; to `CCS(=O)(=O)Nc1ccc2c(c1)/C(=C(/Nc1ccc(CN3CCCCC3)cc1)c1ccccc1)C(=O)N2` [Hesperadin], 0.123.
As for `COC(=O)c1ccc2c(c1)NC(=O)/C2=C(\Nc1ccc(N(C)C(=O)CN2CCN(C)CC2)cc1)c1ccccc1` [Nintedanib (BIBF 1120)], the relative cell viability was determined as 0.806.
To `O=C1NCC2(CCN(CCc3ccccc3)CC2)O1` [Fenspiride HCl] belongs 1.16.
For `CCCCN(Cc1ccc(C(=O)NO)cc1)C(=O)Nc1ccccc1` [Nexturastat A], the relative cell viability was 0.953.
To `CC(=O)Nc1ccc(C(=O)Nc2ccccc2N)cc1` [CI994 (Tacedinaline)] belongs 1.14; to `CC(C)[C@H](C(=O)Nc1ccc(C(=O)NO)cc1)c1ccccc1`, 0.142.
In the case of `CC(C(=O)O)c1ccc2c(c1)Cc1cccnc1O2` (configuration not stated) [Pranoprofen], the relative cell viability is 1.
On to `CNC(=O)c1ccccc1Nc1nc(Nc2ccc(N3CCOCC3)cc2OC)ncc1Cl`, for which the relative cell viability was 0.155.
To `CCOc1cc(N2CCC(O)CC2)ccc1Nc1ncc2c(n1)N(C)c1ccccc1C(=O)N2C` belongs 1.09; to `COc1cc(N2CCC(N)CC2)ccc1Nc1ncc(Cl)c(-c2c[nH]c3ccccc23)n1`, 0.119.
Take `CC/C(=C(/CC)c1ccc(O)cc1)c1ccc(O)cc1` [Diethylstilbestrol]: the relative cell viability was 1.21.
For `CCCCNc1ncc(C(=O)NCc2ccc(-n3ccnc3)cc2)c(NC2CCC(O)CC2)n1` (configuration not stated), the relative cell viability is 0.996.
Then `Cc1cc(C#N)cc(C)c1Oc1nc(Nc2ccc(C#N)cc2)nc(N)c1Br` [Etravirine (TMC125)], with 1.23; and `COc1cc(-c2cc(-c3ccc(N4CCNCC4)cc3)cnc2C)cc(OC)c1OC`, with 1.01; and `COc1ccc(-c2cnc3c(-c4cccc5ncccc45)cnn3c2)cc1`, with 1.08.
Take `c1cc(-c2cnn3cc(-c4ccc(N5CCNCC5)cc4)cnc23)c2cccnc2c1`: the relative cell viability amounted to 0.148.
As for `CS(=O)(=O)N1CCc2c(-c3cnc(N)nc3)nc(N3CCOCC3)nc21`, the relative cell viability is 0.228.
Take `CNC(=O)c1ccccc1Nc1cc(Nc2ccc(N3CCOCC3)cc2OC)ncc1C(F)(F)F`: the relative cell viability was 1.05.
For `CCCCCCCCCCCC[N+](C)(C)CCOc1ccccc1` [Domiphen Bromide], the relative cell viability came to 1.02.
With `Cc1[nH]c2ccccc2c1CCNCc1ccc(/C=C/C(=O)NO)cc1` [Panobinostat (LBH589)], the relative cell viability came to 0.108.
For `Cc1[nH]c2ccccc2c1CCNC(=O)c1cccs1`, the relative cell viability was 1.18.
To `Cc1ccc([N+](=O)[O-])cc1S(=O)(=O)N(C)/N=C/c1cnc2ccc(Br)cn12` belongs 0.113; to `CCN(CC)C(=S)SSC(=S)N(CC)CC` [Disulfiram], 0.0898.
To `Oc1ncnc2[nH]ncc12` [Allopurinol] belongs 0.992.
As for `CC(C)[C@H]1CC[C@H](C(=O)N[C@H](Cc2ccccc2)C(=O)O)CC1` [Nateglinide], the relative cell viability was found to be 1.13.
Take `CC(C)(C)c1nc(-c2cccc(NS(=O)(=O)c3c(F)cccc3F)c2F)c(-c2ccnc(N)n2)s1`: the relative cell viability was found to be 0.993.

Values taken from the supplement of paper PMC9399229.
